# In PubChem BioAssay AID1159580 (chemical genetic matrix, 2015):
# The campaign covered roughly 5,500 compounds. About 2,000 (36%) were called active. Inconclusive results (about 18%) are left out. Some of the results follow. Values without a mark were called inactive. Cut-off read from the data, not from the text of the source: active = normalized growth mostly below about 0.91 (no sharp cut-off); inconclusive = no clear call, values can overlap the other calls; inactive = mostly above about 0.92.
# Assay: chemical genetic growth profiling, strain panel (AID 1159580);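 note: tested at 20 µM; growth read once vehicle control cultures reached saturation at 30 °C; 1 = growth at the plate median or of vehicle wells; lower values mean less growth of the strain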
# Conditions: S. cerevisiae deletion strains, growth OD
smiles,measurement,setting,value
C/C(=C\C(=O)OCCCCCCCCC(=O)O)C[C@@H]1OC[C@H](C[C@@H]2O[C@H]2[C@@H](C)[C@H](C)O)[C@@H](O)[C@H]1O,normalized growth,"locus YAL021C, strain ccr4, active compounds read low",0.96
same,normalized growth,"locus YAL026C, strain drs2, active compounds read low",0.958
same,normalized growth,"locus YAL030W, strain snc1, active compounds read low",0.96
same,normalized growth,"locus YBL061C, strain skt5, active compounds read low",0.987
same,normalized growth,"locus YBR009C, strain hhf1, active compounds read low",0.961
same,normalized growth,"locus YBR023C, strain chs3, active compounds read low",0.979
same,normalized growth,"locus YBR171W, strain sec66, active compounds read low",0.929
same,normalized growth,"locus YBR231C, strain swc5, active compounds read low",0.938
same,normalized growth,"locus YBR279W, strain paf1, active compounds read low",0.986
same,normalized growth,"locus YCL011C, strain gbp2, active compounds read low",0.972
same,normalized growth,"locus YCL016C, strain dcc1, active compounds read low",0.967
same,normalized growth,"locus YCL061C, strain MRC1, active compounds read low",0.965
same,normalized growth,"locus YCL069W, strain vba3, active compounds read low",0.957
same,normalized growth,"locus YCR088W, strain abp1, active compounds read low",0.952
same,normalized growth,"locus YDL005C, strain med2, active compounds read low",0.973
same,normalized growth,"locus YDL040C, strain nat1, active compounds read low",0.982
same,normalized growth,"locus YDR001C, strain nth1, active compounds read low",0.956
same,normalized growth,"locus YDR069C, strain doa4, active compounds read low",0.982
same,normalized growth,"locus YDR137W, strain rgp1, active compounds read low",0.99
same,normalized growth,"locus YDR159W, strain sac3, active compounds read low",0.936
same,normalized growth,"locus YDR195W, strain ref2",0.964
same,normalized growth,"locus YDR297W, strain sur2, active compounds read low",0.988
same,normalized growth,"locus YDR334W, strain swr1, active compounds read low",0.951
same,normalized growth,"locus YDR335W, strain msn5, active compounds read low",0.963
same,normalized growth,"locus YDR392W, strain spt3, active compounds read low",0.941
same,normalized growth,"locus YEL003W, strain gim4, active compounds read low",0.969
same,normalized growth,"locus YEL037C, strain rad23, active compounds read low",0.968
same,normalized growth,"locus YEL061C, strain CIN8 (second series), active compounds read low",0.967
same,normalized growth,"locus YER015W, strain faa2, active compounds read low",0.99
same,normalized growth,"locus YER016W, strain bim1, active compounds read low",0.974
same,normalized growth,"locus YER111C, strain swi4, active compounds read low",0.93
same,normalized growth,"locus YER155C, strain BEM2 (second series), active compounds read low",0.959
same,normalized growth,"locus YFR010W, strain ubp6, active compounds read low",0.984
same,normalized growth,"locus YGL167C, strain pmr1, active compounds read low",0.973
same,normalized growth,"locus YGL173C, strain kem1, active compounds read low",0.979
same,normalized growth,"locus YGL227W, strain vid30, active compounds read low",0.965
same,normalized growth,"locus YGL240W, strain doc1, active compounds read low",1.01
same,normalized growth,"locus YGL253W, strain hxk2, active compounds read low",0.912
same,normalized growth,"locus YHR013C, strain ard1, active compounds read low",0.985
same,normalized growth,"locus YHR027C, strain rpn1, active compounds read low",0.987
same,normalized growth,"locus YHR030C, strain SLT2, active compounds read low",0.895
same,normalized growth,"locus YHR079C, strain IRE1, active compounds read low",0.919
same,normalized growth,"locus YHR142W, strain chs7, active compounds read low",0.98
same,normalized growth,"locus YJL092W, strain hpr5, active compounds read low",0.96
same,normalized growth,"locus YJL095W, strain BCK1 (second series), active compounds read low",0.965
same,normalized growth,"locus YJL095W, strain BCK1, active compounds read low",0.898
same,normalized growth,"locus YJL115W, strain asf1, active compounds read low",0.954
same,normalized growth,"locus YJL129C, strain trk1, active compounds read low",0.993
same,normalized growth,"locus YJL154C, strain vps35, active compounds read low",0.968
same,normalized growth,"locus YJL164C, strain tpk1, active compounds read low",0.98
same,normalized growth,"locus YJL166W, strain qcr8, active compounds read low",1
same,normalized growth,"locus YJL187C, strain SWE1, active compounds read low",0.976
same,normalized growth,"locus YJR066W, strain TOR1, active compounds read low",0.916
same,normalized growth,"locus YKL160W, strain elf1, active compounds read low",0.982
same,normalized growth,"locus YKR026C, strain gcn3, active compounds read low",0.931
same,normalized growth,"locus YKR091W, strain srl3, active compounds read low",0.971
same,normalized growth,"locus YLL001W, strain dnm1, active compounds read low",0.949
same,normalized growth,"locus YLL026W, active compounds read low",0.971
same,normalized growth,"locus YLL041C, strain sdh2, active compounds read low",0.965
same,normalized growth,"locus YLR027C, strain aat2, active compounds read low",0.965
same,normalized growth,"locus YLR113W, strain HOG1, active compounds read low",0.827 (active)
same,normalized growth,"locus YLR221C, strain rsa3, active compounds read low",0.982
same,normalized growth,"locus YLR258W, strain gsy2, active compounds read low",0.968
same,normalized growth,"locus YLR262C, strain YPT6 (second series), active compounds read low",0.962
same,normalized growth,"locus YLR320W, strain mms22, active compounds read low",0.968
same,normalized growth,"locus YLR342W, strain FKS1, active compounds read low",0.953
same,normalized growth,"locus YLR357W, strain rsc2, active compounds read low",0.977
same,normalized growth,"locus YLR370C, strain arc18, active compounds read low",0.957
same,normalized growth,"locus YLR384C, strain iki3, active compounds read low",0.952
same,normalized growth,"locus YML120C, strain ndi1, active compounds read low",0.979
same,normalized growth,"locus YMR058W, strain fet3, active compounds read low",0.989
same,normalized growth,"locus YMR125W, strain sto1, active compounds read low",0.962
same,normalized growth,"locus YMR129W, active compounds read low",0.974
same,normalized growth,"locus YMR205C, strain PFK2, active compounds read low",0.896
same,normalized growth,"locus YMR231W, strain pep5, active compounds read low",0.961
same,normalized growth,"locus YNL071W, strain lat1, active compounds read low",0.989
same,normalized growth,"locus YNL183C, strain NPR1, active compounds read low",0.89
same,normalized growth,"locus YNL209W, strain ssb2, active compounds read low",1
same,normalized growth,"locus YNL248C, strain rpa49, active compounds read low",1.02
same,normalized growth,"locus YNL322C, strain KRE1 (second series), active compounds read low",0.947
same,normalized growth,"locus YNR049C, strain mso1, active compounds read low",0.951
same,normalized growth,"locus YOR001W, strain rrp6, active compounds read low",0.991
same,normalized growth,"locus YOR070C, strain gyp1, active compounds read low",0.969
same,normalized growth,"locus YOR080W, strain dia2, active compounds read low",0.948
same,normalized growth,"locus YOR083W, strain WHI5, active compounds read low",0.996
same,normalized growth,"locus YOR106W, strain vam3, active compounds read low",0.979
same,normalized growth,"locus YOR231W, strain MKK1, active compounds read low",0.904
same,normalized growth,"locus YOR265W, strain rbl2, active compounds read low",0.982
same,normalized growth,"locus YOR270C, strain vph1, active compounds read low",0.987
same,normalized growth,"locus YOR290C, strain snf2, active compounds read low",0.979
same,normalized growth,"locus YPL051W, strain arl3, active compounds read low",0.984
same,normalized growth,"locus YPL078C, strain atp4, active compounds read low",1
same,normalized growth,"locus YPL106C, strain sse1, active compounds read low",0.906
same,normalized growth,"locus YPL240C, strain hsp82, active compounds read low",0.975
same,normalized growth,"locus YPL256C, strain CLN2, active compounds read low",0.911
